# Only some compounds are listed: those with a hit (about 2.7% of all), similar ones and a draw of the others.
# NadD block: NadD (S. aureus) enzyme inhibition; purified NadD enzyme, colorimetric absorbance read-out; inhibition, % at 20 µM; 0.78% of 360,000 active; AID 602399; in the data active = inhibition above about 26%
# rCAG RNA binder: binds r(CAG) RNA repeats; r(CAG) RNA repeat, TO-PRO-1 dye displacement fluorescence; inhibition, % at 3 µM; 1.3% of 370,000 active;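 active = inhibition above the plate cutoff, the mean of all test compounds on that plate plus 3 SD, cut at about 35% in these data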;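 note: higher means more dye released from RNA so lower well fluorescence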
# bovine MsrA act: bovine methionine sulfoxide reductase A activation | purified bovine MsrA, absorbance read-out | activation, % at 10.6 µM | 0.3% of 360,000 active | AID 602163; in the data active = activation above about 7.5%
# MsrA inhibitor: inhibitors of bovine MsrA; purified bovine MsrA, absorbance read-out; AID 651718; inhibition, % at 15.5 µM; 0.75% of 360,000 active; in the data active = inhibition above about 4.5%
# rCAG binder conf: r(CAG) RNA repeat binding, confirmation; shares compounds with rCAG RNA binder; TO-PRO-1 dye displacement fluorescence; inhibition, % at 3 µM; 70% of 4,300 active;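 active = inhibition above a per-plate cutoff, the mean inhibition of sample wells plus 3 SD, cut at about 35% in these data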;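 note: loss of TO-PRO-1 fluorescence as compound displaces dye from 1x1 AA loop RNA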
# dCAG dye counter: DNA CAG dye complex inhibition counter-screen; AID 652068; shares compounds with rCAG RNA binder; d(CAG) DNA oligo TO-PRO-1 dye displacement, fluorescence; 94% of 4,300 active; inhibition, % at 3 µM;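 active = inhibition above its plate's cutoff, the mean test-well inhibition plus 3 SD, cut at about 4.8% in these data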;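 note: hits displace the dye from DNA and so lower well fluorescence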
# DNA CAG DR: DNA CAG dye complex inhibition, dose response counter-screen; shares compounds with rCAG RNA binder; DNA CAG/GTC duplex TO-PRO-1 dye displacement fluorescence; IC50, µM; 20% of 250 active; in the data active = IC50 below about 10 µM
# Numbers stand for hits; – = inactive; · = no result given.
SMILES,NadD block,rCAG RNA binder,bovine MsrA act,MsrA inhibitor,rCAG binder conf,dCAG dye counter,others
Cc1noc(NS(=O)(=O)c2ccc(NC(=O)c3cc(=O)c4ccccc4o3)cc2)c1C,–,36.7,–,–,–,–,
O=C(COC(=O)/C=C/c1ccc(Cl)cc1)NC1CCCCCC1,–,–,–,–,·,·,
CCC(C)NC(=O)CSc1nc2c(sc(=S)n2-c2cc(Cl)ccc2OC)c(=O)[nH]1 (stereo unspecified),–,46.0,–,–,38.4,8.5,
O=C(Nc1cccc(Cl)c1)Nc1sccc1-c1nc2ccccc2s1,–,35.3,–,–,–,17.6,
O=C(NCC1CCCO1)c1nn2c(c1Cl)NC(c1ccc(F)cc1)CC2C(F)(F)F (stereo unspecified),–,–,–,–,·,·,
COc1ccc(NC(=O)CSCC(=O)Nc2ccc(S(=O)(=O)N3CCCCC3)cc2)cc1,–,–,–,–,·,·,
O=C(CSc1ccccn1)Nc1ccc(Cl)cn1,–,–,–,–,·,·,
O=C(COc1ccccc1Br)N1CCN(C(=O)c2ccco2)CC1,–,–,–,–,·,·,
O=C(N/N=C/c1ccc(N2CCOCC2)cc1)c1ccccn1,–,–,–,–,·,·,
CCCOc1cccc(C2C(C(=O)c3ccc(C)o3)=C(O)C(=O)N2c2nc(C)c(C(C)=O)s2)c1 (stereo unspecified),–,36,–,–,57,18,DNA CAG DR=–
CCSc1nnc(NC(=O)c2nc(S(=O)(=O)Cc3ccc(F)cc3)ncc2Cl)s1,–,36.1,–,–,–,5.8,
Fc1ccc(-c2nc3ccc(Br)cn3c2Cc2ccccc2C(F)(F)F)cc1,–,51,–,–,–,–,
O=C(O)CCCCCN1C(=O)/C(=C/c2cn(-c3ccccc3)nc2-c2cccs2)SC1=S,31,57,–,–,69,39,
O=C(N/N=C/CCc1ccccc1)c1ccc(CN2c3cccc4cccc(c34)S2(=O)=O)cc1,–,–,–,–,·,·,
COc1cc(/C=C2\SC(=S)N(CCCCC(=O)O)C2=O)ccc1OS(=O)(=O)c1ccc(C)cc1,–,79,–,–,80,44,
Cc1ccsc1C(=O)N/N=C/c1ccc2c(c1)OCO2,–,–,–,–,·,·,
CC(C)C[C@@H](CNCC(=O)[C@H](Cc1ccccc1)NC(=O)c1[nH]cnc1C(=O)N[C@@H](C)CN)NC(=O)c1nc[nH]c1C(=O)N[C@@H](C)C(=O)O,–,–,–,–,·,·,
CCOc1cc(C(=O)Nc2ccc(S(=O)(=O)Nc3onc(C)c3C)cc2)cc(OCC)c1OCC,–,46.1,–,–,51.8,19.9,
O=C1C(=Cc2cn(-c3ccccc3)nc2-c2ccc(OCc3ccccc3F)cc2)SC(=S)N1CCS(=O)(=O)O,30,72,–,–,65,45,
CC1(C(=O)NS(=O)(=O)c2ccc(Cl)cc2)CCN1C(=O)CCc1ccc(Cl)cc1Cl (stereo unspecified),–,52.5,–,–,49.4,12.5,
Cc1nc2c(C(=O)NCCc3ccccc3Cl)c[nH]n2c(=O)c1Cl,–,70.7,–,–,74.3,33.4,DNA CAG DR=4.48
CCCOc1ccc(C2C(C(=O)c3cc4ccccc4o3)=C(O)C(=O)N2c2cc(C)on2)cc1OC (stereo unspecified),–,40,–,–,76,42,
Cc1nc(Nc2ccc(Cl)cc2Cl)sc1C(=O)Nc1ccccc1,–,–,–,–,·,·,
COc1ccc(-c2cc(-c3ccc(O)cc3)nc(N)c2C#N)cc1OC,–,–,–,–,·,·,
N=C1C2=C3Sc4ccccc4N3CCCC2=NN1c1cccc(S(=O)(=O)O)c1,–,38,–,–,47,11,
SMILES,NadD block,rCAG RNA binder,bovine MsrA act,MsrA inhibitor,rCAG binder conf,dCAG dye counter,others
C/C(=N\NC(=O)c1cccc(S(=O)(=O)Nc2ccccc2Cl)c1)c1ccc(-n2ccnc2)cc1,–,40,–,–,45,14,
COc1ccc(S(=O)(=O)NNC(=O)c2cc3cc4ccccc4nc3s2)cc1,–,35.2,–,–,–,6.4,
O=C(c1ccccn1)N1CC=C(c2ccccc2)CC1,–,–,–,–,·,·,
[N-]=[N+]=NC(c1ccccc1)c1nc2ccccc2[nH]c1=O (stereo unspecified),–,44.1,–,–,–,–,
O=C(CSc1ccc(Cl)cc1)NC1=NN(c2ccccc2)C(=O)C1,–,55,–,–,–,10,
CCOC(=O)NC[C@@]1(C(=O)OC)CC(=O)N(Cc2ccc(Cl)cc2)[C@@H]1c1ccc(OC)cc1,·,–,·,·,·,·,
CN(C)c1nc(=S)nc(NCc2ccccc2)[nH]1,–,–,–,–,·,·,
C/C=C(\C)C(=O)Nc1cccc(C2=NOC3(C2)C[C@@H](C(N)=O)N(C(=O)c2cc([N+](=O)[O-])cc([N+](=O)[O-])c2C)C3)c1 (stereo partly specified),–,–,–,–,·,·,
O=C(NN1C(=O)/C(=C/c2cccc(O)c2)SC1=S)c1ccccc1O,–,75,–,–,51,16,
COc1ccccc1Nc1nc(-c2sc(NC(=O)c3ccccc3)nc2C)cs1,–,–,–,–,·,·,
COc1cc(CN2C[C@@H](CO)O[C@@H](n3cnc4c(N5CCN(c6ccccc6)CC5)ncnc43)C2)cc(OC)c1OC,–,–,–,–,·,·,
Cc1ccsc1C(=O)OCC(=O)NCc1ccccc1,–,–,–,–,·,·,
COCCNc1nc(N2CCCCC2)c2cnn(C)c2n1,–,–,–,–,·,·,
O=C(O)COc1ccccc1/C=C1\SC(=S)N(NC(=O)c2ccccc2O)C1=O,–,61,–,–,42,10,
CCOC(=O)c1c(NC(=S)N2CCOCC2)sc(C)c1C,–,–,–,–,·,·,
N#CCC(=O)Nc1ccc(C(F)(F)F)cc1N1CCOCC1,–,–,–,–,·,·,
O=C(NNC(=S)Nc1cccc(C(F)(F)F)c1)c1ccc(Cl)cc1Cl,–,62.4,–,–,59.0,20.9,
CC(C)(/C=N/NC(=O)CSCc1ccc(Cl)cc1)CCC#N,–,–,–,–,·,·,
CC(=O)c1c(OC(=O)c2ccc(C)cc2)c2ccccc2n1C,–,–,–,–,·,·,
O=S(=O)(Nc1cc(Cl)ccc1-n1cncn1)c1cc(Br)ccc1Br,–,57,–,–,56,21,
Cc1ccc(S(=O)(=O)Nc2cc(C(=O)Nc3cc(C)cc(C)c3)ccc2Cl)cc1,–,36.2,–,–,42.4,9.8,
Cc1ccc2oc(C(=O)Nc3ccc(S(=O)(=O)Nc4onc(C)c4C)cc3)cc(=O)c2c1,–,–,–,–,·,·,
C=CCn1c(Cn2c(-c3cnccn3)nc3ccccc32)nc2ccccc21,–,–,–,–,·,·,
CCCCCCCCCC(=O)N1c2ccccc2NC(=O)C1CC(=O)Nc1ccc(C(=O)O)cc1 (stereo unspecified),–,74.1,–,–,69.5,29.5,
O=C(COC(=O)c1c2c(nc3ccccc13)/C(=C/c1cccc([N+](=O)[O-])c1)CCC2)NC1CCS(=O)(=O)C1 (stereo unspecified),–,–,–,–,·,·,
CCOc1ccc(S(=O)(=O)Nc2ccccc2C(=O)N/N=C/c2c(OC)ccc3ccccc23)cc1,–,62,–,–,42,19,
CCOc1cc(/C=C2\SC(=S)N(NS(=O)(=O)c3ccccc3)C2=O)ccc1O,–,47,–,–,–,8.6,
